# Test results from the supplement of paper PMC6897291.
# What was measured:
# U-2932 [1] = experiment: growth inhibition by drug alone (1 - RLU/untreated control) (fraction); higher = stronger inhibition; details: 177Lu-lilotomab satetraxetan 0 ug/ml
# Outline: (§1)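 With or without 18 h pretreatment by a radiolabelled anti-CD37 antibody conjugate (~600 MBq/mg; 0.5 µg/ml RIVA, 1 µg/ml U-2932), RIVA and U-2932 cells were washed and plated at 3,000 cells/well. Pre-printed compound doses were 10/100 nM for RIVA and 10/1,000 nM for U-2932. Growth inhibition uses RealTime-Glo RLU relative to the untreated no-drug wells. The calculation is 1 − RLU/mean of 48 such wells per plate, with reads daily from day 3 after 1 h at 37°C.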
# RIVA [2] = experiment: as above; details: 177Lu-lilotomab satetraxetan 0 ug/ml
# Outline: as §1
# U-2932 [3] = experiment: growth inhibition by drug plus 177Lu-lilotomab satetraxetan (1 - RLU/untreated control) (fraction); higher = stronger inhibition; details: 177Lu-lilotomab satetraxetan 1 ug/ml
# Outline: as §1
# RIVA [4] = experiment: as above; details: 177Lu-lilotomab satetraxetan 0.5 ug/ml
# Outline: as §1
SMILES,"growth inhibition by drug alone (U-2932 [1]; 10 nM, time (day): 3)","growth inhibition by drug alone (U-2932 [1]; 10 nM, time (day): 4)","growth inhibition by drug alone (U-2932 [1]; 10 nM, time (day): 5)","growth inhibition by drug alone (U-2932 [1]; 10 nM, time (day): 6)","growth inhibition by drug alone (U-2932 [1]; 1000 nM, time (day): 3)","growth inhibition by drug alone (U-2932 [1]; 1000 nM, time (day): 4)","growth inhibition by drug alone (U-2932 [1]; 1000 nM, time (day): 5)","growth inhibition by drug alone (U-2932 [1]; 1000 nM, time (day): 6)","growth inhibition by drug alone (RIVA [2]; 10 nM, time (day): 3)","growth inhibition by drug alone (RIVA [2]; 10 nM, time (day): 4)","growth inhibition by drug alone (RIVA [2]; 10 nM, time (day): 5)","growth inhibition by drug alone (RIVA [2]; 10 nM, time (day): 6)","growth inhibition by drug alone (RIVA [2]; 100 nM, time (day): 3)","growth inhibition by drug alone (RIVA [2]; 100 nM, time (day): 4)","growth inhibition by drug alone (RIVA [2]; 100 nM, time (day): 5)","growth inhibition by drug alone (RIVA [2]; 100 nM, time (day): 6)","growth inhibition by drug plus 177Lu-lilotomab satetraxetan (U-2932 [3]; 10 nM, time (day): 3)","growth inhibition by drug plus 177Lu-lilotomab satetraxetan (U-2932 [3]; 10 nM, time (day): 4)","growth inhibition by drug plus 177Lu-lilotomab satetraxetan (U-2932 [3]; 10 nM, time (day): 5)","growth inhibition by drug plus 177Lu-lilotomab satetraxetan (U-2932 [3]; 10 nM, time (day): 6)","growth inhibition by drug plus 177Lu-lilotomab satetraxetan (U-2932 [3]; 1000 nM, time (day): 3)","growth inhibition by drug plus 177Lu-lilotomab satetraxetan (U-2932 [3]; 1000 nM, time (day): 4)","growth inhibition by drug plus 177Lu-lilotomab satetraxetan (U-2932 [3]; 1000 nM, time (day): 5)","growth inhibition by drug plus 177Lu-lilotomab satetraxetan (U-2932 [3]; 1000 nM, time (day): 6)","growth inhibition by drug plus 177Lu-lilotomab satetraxetan (RIVA [4]; 10 nM, time (day): 3)","growth inhibition by drug plus 177Lu-lilotomab satetraxetan (RIVA [4]; 10 nM, time (day): 4)","growth inhibition by drug plus 177Lu-lilotomab satetraxetan (RIVA [4]; 10 nM, time (day): 5)","growth inhibition by drug plus 177Lu-lilotomab satetraxetan (RIVA [4]; 10 nM, time (day): 6)","growth inhibition by drug plus 177Lu-lilotomab satetraxetan (RIVA [4]; 100 nM, time (day): 3)","growth inhibition by drug plus 177Lu-lilotomab satetraxetan (RIVA [4]; 100 nM, time (day): 4)","growth inhibition by drug plus 177Lu-lilotomab satetraxetan (RIVA [4]; 100 nM, time (day): 5)","growth inhibition by drug plus 177Lu-lilotomab satetraxetan (RIVA [4]; 100 nM, time (day): 6)"
CC(C)n1c(/C=C/C(O)CC(O)CC(=O)O)c(-c2ccc(F)cc2)c2ccccc21 (centres undefined) [Fluvastatin sodium (Lescol)],0.0449,-0.0165,-0.0177,0.0304,-0.0194,-0.0389,-0.0543,0.0255,-0.148,-0.159,-0.189,-0.293,-0.27,-0.311,-0.385,-0.508,-0.0533,0.0114,0.0651,0.148,0.00838,0.0135,0.0456,0.221,0.511,0.544,0.565,0.555,0.516,0.511,0.53,0.525
Nc1ccn([C@@H]2O[C@H](CO)[C@@H](O)[C@@H]2O)c(=O)n1 [Cytarabine],-0.00637,0.0194,-0.0299,-0.0808,0.484,0.568,0.585,0.6,-0.0997,-0.0678,-0.108,-0.326,-0.231,0.0413,0.0792,0.023,-0.0521,0.00463,-0.0153,-0.0601,0.688,0.801,0.859,0.89,0.51,0.601,0.632,0.644,0.655,0.771,0.793,0.81
